# Bioassay records from PubChem.
# KB-3-1 cytotox – qHTS assay for MDR1-selective chemotherapeutics: Primary screen using the parental adenocarcinoma cell KB-3-1. KB-3-1 viability, CellTiter-Glo ATP luminescence, 72 h. Potency, µM (highest dose often 46.1 µM), hits mostly cytotoxic. 400,000 tested, 1.4% active; note: nearly all actives have a fitted effect of over 60% in size
#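 Parental KB-3-1 adenocarcinoma cells in phenol-red-free DMEM with 10% FBS were pin-treated with compounds at several concentrations, incubated 72 h at 37 °C, and viability read by CellTiter-Glo luminescence; concentration-effect curves were fitted after normalization.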
# TGFb inhibitor – qHTS for Inhibitors of TGF-b. HepG2 CAGA-GFP TGF-b/SMAD3 reporter, GFP fluorescence, 18 h; TGF-beta stimulated, 500 pg/mL final. Potency, µM (doses to about 46.1 µM), hits mostly inhibitors. 410,000 tested, 1.2% active; note: nearly all actives have a fitted effect of over 65% in size
#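 Inhibition of TGF-beta-driven CAGA-GFP reporter expression in HEPG2 cells is measured by cellular GFP fluorescence after 18 h stimulation with 500 pg/mL recombinant TGF-beta in 1% FBS medium at 37 degrees C.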
# HepG2 tox-1 – qHTS for Inhibitors of TGF-b: Cytotox Counterscreen; HepG2 CAGA-GFP viability, ATP luminescence, 18 h; Potency, µM (titrated, usually from 46.1 µM), usual class: cytotoxic; 410,000 tested, 0.76% active; AID 588856, 2011
#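 CellTiter-Glo luminescence gave cytotoxicity after 18 hours at 37 degrees C. The cells were HepG2 CAGA-GFP in 1% FBS DMEM, stimulated with 500 pg/mL TGF-beta after compound addition. %Activity was normalised to no-cell wells (complete cell-killing) and DMSO (no toxicity), and curves were fitted and classified.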
# HT1080 IDH1KD tx – qHTS for induction of synthetic lethality in tumor cells producing 2HG: qHTS for the HT-1080-IDH1KD cell line. HT-1080 IDH1 knockdown viability, ATP luminescence, 48 h. Potency, µM (series often up to 46.1 µM), most hits filed as cytotoxic. 360,000 tested, 2% active. AID 686971, 2013
#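 Luminescent ATP read-out (CellTiter-Glo, 10 min at room temperature) after 48 h compound exposure at 37 °C gave viability of IDH1-knockdown HT-1080 cells. Activity was normalised to DMSO and cell-free wells, then fitted as concentration-response curves.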
# KB-V1 cytotox – qHTS assay for MDR1-selective chemotherapeutics: Primary screen using the drug-selected MDR subline cells KB-V1. KB-V1 MDR cells viability, CellTiter-Glo, 72 h. Potency, µM (highest dose often 46.1 µM), most hits filed as cytotoxic. 400,000 tested, 3.4% active. AID 1347076, 2019; note: nearly all actives have a fitted effect of over 60% in size
#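 Following 72 h at 37 degrees C with compound, KB-V1 cell viability was read by CellTiter-Glo luminescence, medium being phenol-red-free DMEM plus 10% FBS; concentration-response parameters came from normalized, curve-fitted qHTS data.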
# HT1080NT lethal – qHTS for induction of synthetic lethality in tumor cells producing 2HG: qHTS for the HT-1080-NT fibrosarcoma cell line; HT-1080-NT fibrosarcoma viability, CellTiter-Glo ATP luminescence, 48 h; Potency, µM (top dose mostly 46.1 µM), hits mostly cytotoxic; 360,000 tested, 1.6% active; AID 686970, 2013;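 note: NT is the 2HG producing partner of a matched IDH1 knockdown line; nearly all actives have a fitted effect of over 55% in size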
#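 Luminescent CellTiter-Glo readout after 48 hours of compound exposure at 37 degrees C defined viability of HT-1080-NT cells. Activity was normalized to DMSO wells and cell-free media wells; concentration-response curves were fitted and assigned curve classes.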
# TGFb confirm – qHTS for Inhibitors of TGF-b: Confirmation of Cherry Picks; 1,600 tested, 63% active; Potency, µM (series often up to 46.1 µM), actives largely listed as inhibitors; HepG2 CAGA-GFP TGF-b reporter, GFP fluorescence, 18 h; cells stimulated with TGF-beta, 500 pg/mL; shares compounds with TGFb inhibitor; note: nearly all actives have a fitted effect of over 65% in size
# HepG2 tox-2 – qHTS for Inhibitors of TGF-b: Cytotox Counterscreen for Cherry Picks | 1,600 tested, 27% active | HepG2 CAGA-GFP viability, ATP luminescence, 18 h; cells stimulated with TGF-beta, 500 pg/mL | shares compounds with TGFb inhibitor | Potency, µM (top dose mostly 46.1 µM), most hits filed as inhibitors; note: nearly all actives have a fitted effect of over 70% in size
# TGFb CCL64 inh – qHTS for Inhibitors of TGF-b: CCL64 Cells Orthogonal Assay for Cherry Picks; shares compounds with TGFb inhibitor; CCL64 CAGA-GFP reporter, TGF-b stimulated, GFP fluorescence, 18 h; Potency, µM (titrated, usually from 46.1 µM), hits mostly inhibitors; 1,600 tested, 41% active; AID 720536, 2013; note: nearly all actives have a fitted effect of over 65% in size
# TGFb COP inh – qHTS for Inhibitors of TGF-b: Hit Validation in HepG2 Cells using COP promoter; shares compounds with TGFb inhibitor; HepG2 COP-GFP TGF-b reporter, GFP fluorescence, 18 h; cells stimulated by added recombinant TGF-beta; Potency, µM (doses to about 46.1 µM), hits mostly inhibitors; 1,600 tested, 3% active; AID 720537, 2013; note: nearly all actives have a fitted effect of over 70% in size
# A number is an active result; i = inactive; ? = inconclusive; nt = not tested or not shown. Compounds with a hit are over-represented: about 6.6% of the library has one in this group of screens. Calls come from the whole dose curve; as a rule, active = well fitted curve in the direction sought with a large enough effect; inconclusive = small, poorly fitted or top-dose-only effect, or another doubt; inactive = no such curve, though single readings can be large; an effect the other way counts as inactive or inconclusive.
SMILES,KB-3-1 cytotox,TGFb inhibitor,HepG2 tox-1,HT1080 IDH1KD tx,KB-V1 cytotox,HT1080NT lethal,TGFb confirm,HepG2 tox-2,TGFb CCL64 inh,TGFb COP inh
CCc1ccccc1Oc1nc(NCCOC)nc2cc(-c3ccccc3)sc12,i,i,i,i,i,i,nt,nt,nt,nt
CCOc1ccc(C(=O)c2cc([N+](=O)[O-])ccc2N2CCOCC2)cc1,0.029µM,1.1µM,i,0.026µM,?,0.037µM,?,i,0.73µM,i
Cc1ccccc1S(=O)(=O)Cc1ccc(C(=O)N2CC(C)CC(C)C2)o1 (stereo not drawn),i,i,i,i,i,i,nt,nt,nt,nt
O=S(=O)(c1ccc(F)cc1)N(Cc1nc(-c2ccccc2)no1)C1CCCCC1,nt,i,i,nt,nt,nt,nt,nt,nt,nt
CCN(CC)S(=O)(=O)c1ccc2c(c1)N(CC(=O)N1CCN(c3ccc(Cl)cc3)CC1)C(=O)CO2,i,i,i,nt,i,nt,nt,nt,nt,nt
Cc1nnc(N2CCN(c3cccc(C(F)(F)F)c3)CC2)c2c1nnn2Cc1ccccc1,i,i,i,nt,?,nt,nt,nt,nt,nt
CC(=O)Oc1c(Br)cc(N(C(C)=O)S(=O)(=O)c2ccccc2)c2ccccc12,?,8.91µM,i,?,?,?,16.4µM,?,13µM,?
CCc1cc(C(=O)N2CCN(c3ccccn3)CC2)sc1C,i,i,i,i,i,i,nt,nt,nt,nt
N#Cc1c(NC(=O)c2ccc([N+](=O)[O-])o2)sc2c1CCC2,5.17µM,?,i,?,18.4µM,?,11.6µM,9.2µM,14.6µM,i
O=C(Nc1ccc([N+](=O)[O-])cc1)Nc1cnccn1,i,?,i,i,i,i,?,?,?,i
CCOc1cc2c(cc1O)C(=NOC)CC1C2CCC2(C)C(O)CCC12 (stereo not drawn),0.651µM,17.8µM,i,1.46µM,0.517µM,1.64µM,7.31µM,i,7.31µM,i
COCCCn1c(SCC(=O)N2CCOCC2)nc2ccccc2c1=O,i,i,i,i,i,i,nt,nt,nt,nt
Nc1cc(=O)[nH]c(=S)[nH]1,i,i,i,nt,i,nt,nt,nt,nt,nt
